This is an account of results in ChEMBL document CHEMBL3988442, “University of Dundee, Small-Polar-MMV Screening Library” (2021).

SMILES strings stand for the structures. Values joined by “and” are separate entries in the source; they are usually repeats but may differ in a detail not shown here. Identical values can stand only once. For part of these data: Results with a measured potency or affinity are listed apart.

Common to all, as to design: scale not given: direction of the effect not stated beside the values
Test [1] deals with Protein translocase subunit SecA (Escherichia coli (strain K12)) (UniProt P10408). The test is described as follows: Assay to Identify E. coli SecA ATPase Inhibitors. It is filed as functional. Particulars: 30 µM.
Chain of Protein translocase subunit SecA (Escherichia coli (strain K12)) (P10408 whole entry): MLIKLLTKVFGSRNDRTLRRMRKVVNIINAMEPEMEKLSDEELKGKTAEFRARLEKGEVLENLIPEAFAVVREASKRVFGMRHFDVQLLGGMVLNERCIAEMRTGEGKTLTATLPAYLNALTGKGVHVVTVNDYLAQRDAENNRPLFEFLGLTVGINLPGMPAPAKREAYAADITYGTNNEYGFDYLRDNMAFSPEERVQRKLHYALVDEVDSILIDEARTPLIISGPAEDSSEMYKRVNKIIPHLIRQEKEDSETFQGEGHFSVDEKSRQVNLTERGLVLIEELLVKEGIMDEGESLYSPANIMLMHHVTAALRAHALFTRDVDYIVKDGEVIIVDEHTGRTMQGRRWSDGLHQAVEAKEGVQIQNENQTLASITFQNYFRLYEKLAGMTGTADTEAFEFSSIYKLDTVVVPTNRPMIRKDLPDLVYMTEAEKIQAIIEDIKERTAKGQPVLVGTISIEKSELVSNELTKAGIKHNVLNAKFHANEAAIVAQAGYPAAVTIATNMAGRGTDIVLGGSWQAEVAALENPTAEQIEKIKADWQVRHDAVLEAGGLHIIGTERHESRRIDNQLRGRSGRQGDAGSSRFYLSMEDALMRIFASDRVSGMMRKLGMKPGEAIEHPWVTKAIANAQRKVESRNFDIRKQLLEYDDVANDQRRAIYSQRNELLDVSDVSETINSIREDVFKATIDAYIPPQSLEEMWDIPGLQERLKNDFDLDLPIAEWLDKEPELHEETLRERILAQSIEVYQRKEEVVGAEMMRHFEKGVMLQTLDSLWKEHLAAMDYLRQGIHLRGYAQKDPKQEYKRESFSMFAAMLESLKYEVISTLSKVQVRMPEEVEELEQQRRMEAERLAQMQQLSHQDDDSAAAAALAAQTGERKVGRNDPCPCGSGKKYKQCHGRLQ
Test [2] has as its target T1, Ubiquitin-activating enzyme e1, putative (Leishmania donovani (strain BPK282A1)) (UniProt E9BSI1).
T1 sequence (whole entry): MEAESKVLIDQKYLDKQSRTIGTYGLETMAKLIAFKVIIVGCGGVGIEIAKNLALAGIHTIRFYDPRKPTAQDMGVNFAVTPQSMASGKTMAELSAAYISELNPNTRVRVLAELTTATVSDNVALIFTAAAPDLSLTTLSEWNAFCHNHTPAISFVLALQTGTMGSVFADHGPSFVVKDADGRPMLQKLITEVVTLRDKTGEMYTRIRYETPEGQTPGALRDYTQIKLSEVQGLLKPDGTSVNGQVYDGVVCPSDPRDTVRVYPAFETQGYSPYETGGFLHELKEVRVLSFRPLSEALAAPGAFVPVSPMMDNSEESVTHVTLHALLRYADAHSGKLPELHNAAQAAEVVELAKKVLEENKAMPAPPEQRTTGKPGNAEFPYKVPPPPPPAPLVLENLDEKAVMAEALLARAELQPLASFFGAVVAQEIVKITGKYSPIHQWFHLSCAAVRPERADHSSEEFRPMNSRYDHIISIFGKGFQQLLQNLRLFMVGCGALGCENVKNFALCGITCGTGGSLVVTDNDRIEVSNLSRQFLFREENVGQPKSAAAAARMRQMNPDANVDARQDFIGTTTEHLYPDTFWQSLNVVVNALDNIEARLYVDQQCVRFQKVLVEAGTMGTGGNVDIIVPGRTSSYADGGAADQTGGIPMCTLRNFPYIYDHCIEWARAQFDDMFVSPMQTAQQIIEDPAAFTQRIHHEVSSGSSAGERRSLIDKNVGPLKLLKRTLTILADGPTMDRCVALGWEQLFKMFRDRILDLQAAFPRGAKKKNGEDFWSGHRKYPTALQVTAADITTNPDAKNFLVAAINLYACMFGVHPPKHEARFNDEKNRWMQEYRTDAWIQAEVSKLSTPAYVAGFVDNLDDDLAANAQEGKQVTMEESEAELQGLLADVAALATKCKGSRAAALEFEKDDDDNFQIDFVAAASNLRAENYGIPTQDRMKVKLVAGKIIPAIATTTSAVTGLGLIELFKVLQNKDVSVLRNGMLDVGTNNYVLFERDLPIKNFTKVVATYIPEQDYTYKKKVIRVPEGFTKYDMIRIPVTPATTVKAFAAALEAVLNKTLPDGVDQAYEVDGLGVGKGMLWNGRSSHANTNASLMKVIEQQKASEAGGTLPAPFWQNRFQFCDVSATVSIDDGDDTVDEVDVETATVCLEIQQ
The test is described as follows: Leishmania donovani Ubiquitin Activating Enzyme (LdE1). It is filed as functional. Particulars: 30 µM.

The target in test [3] is Sialic acid-binding Ig-like lectin 9 (Homo sapiens) (UniProt Q9Y336). The test is described as follows: Hs-Siglec9 ALPHAscreen SOP 20170721. As to conditions: 10 µM. For orientation: Alpha assays give light when donor and acceptor beads are brought close together.
Chain of Sialic acid-binding Ig-like lectin 9 (Homo sapiens) (Q9Y336 whole entry): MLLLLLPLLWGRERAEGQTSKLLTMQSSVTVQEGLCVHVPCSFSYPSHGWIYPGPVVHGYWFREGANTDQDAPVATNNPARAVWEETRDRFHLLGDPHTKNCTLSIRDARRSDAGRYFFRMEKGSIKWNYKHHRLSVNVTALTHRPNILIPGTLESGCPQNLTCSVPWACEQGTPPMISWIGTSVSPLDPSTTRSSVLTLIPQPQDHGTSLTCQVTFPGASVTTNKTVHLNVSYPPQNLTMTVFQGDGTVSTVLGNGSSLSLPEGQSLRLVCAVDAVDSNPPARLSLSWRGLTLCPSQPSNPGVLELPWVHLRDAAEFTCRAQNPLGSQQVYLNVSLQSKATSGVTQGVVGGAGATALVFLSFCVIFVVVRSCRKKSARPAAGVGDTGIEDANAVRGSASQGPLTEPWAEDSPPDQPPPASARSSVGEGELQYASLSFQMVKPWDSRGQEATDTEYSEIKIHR
The subject of a further test is Trypanosoma cruzi. The experiment in a line: Trypanosoma cruzi phosphomannomutase and mannose-1-phosphate guanylyltransferase assay. Particulars: 10 µM. It is filed as functional.
Test [4] has as its target T2, Arginase-2, mitochondrial (Homo sapiens) (UniProt P78540).
T2 sequence (whole entry): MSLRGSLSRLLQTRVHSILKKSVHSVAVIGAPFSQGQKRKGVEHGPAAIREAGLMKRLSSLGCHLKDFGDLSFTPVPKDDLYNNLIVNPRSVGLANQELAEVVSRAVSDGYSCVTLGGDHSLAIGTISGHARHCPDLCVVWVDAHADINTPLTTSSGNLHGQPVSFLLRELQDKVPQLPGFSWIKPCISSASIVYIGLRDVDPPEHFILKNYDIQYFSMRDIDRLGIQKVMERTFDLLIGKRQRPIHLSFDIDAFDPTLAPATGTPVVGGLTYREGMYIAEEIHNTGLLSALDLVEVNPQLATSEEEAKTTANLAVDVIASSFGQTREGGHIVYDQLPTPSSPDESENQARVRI
The experiment in a line: in vitro enzyme assay to detect the production of urea directly proportional to the activity of Arginase II. Further: in the data most compounds retested in dose-response had high values. It is filed as functional. As to conditions: 33.3 µM.

Test [5] has as its target T3, Proteasome subunit beta (Trypanosoma cruzi) (UniProt O96673).
T3 sequence (whole entry): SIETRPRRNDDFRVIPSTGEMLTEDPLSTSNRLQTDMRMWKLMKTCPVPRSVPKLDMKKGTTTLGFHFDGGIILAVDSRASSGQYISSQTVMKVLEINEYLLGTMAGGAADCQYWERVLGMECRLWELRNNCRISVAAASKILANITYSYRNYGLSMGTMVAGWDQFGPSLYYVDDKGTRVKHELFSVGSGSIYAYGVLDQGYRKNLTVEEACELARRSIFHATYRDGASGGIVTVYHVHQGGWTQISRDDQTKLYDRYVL
The test is described as follows: Trypanosoma cruzi proteasome chymotrypsin-like activity (TcProtChymo) assay. Further: in the data most compounds retested in dose-response had high values. As to conditions: 9.37 µM. It counts as functional.

For a further test, the system named is N/A. The experiment in a line: Trypanosoma cruzi proteasome luciferase counter-screen. It is filed as functional. As to conditions: 9.37 µM.
For another test, the species on record is Homo sapiens. The experiment in a line: To identify inhibition of the IFN signalling (Jak-Stat) pathway via expression of an eGFP reporter gene under the control of an IFN-stimulated response element (ISRE) containing MxA promoter. It counts as functional. Particulars: 30 µM.
Test [6] deals with T4, Tyrosyl-tRNA synthetase, putative (Trypanosoma cruzi (strain CL Brener)) (UniProt Q4DSP6).
T4 sequence (whole entry): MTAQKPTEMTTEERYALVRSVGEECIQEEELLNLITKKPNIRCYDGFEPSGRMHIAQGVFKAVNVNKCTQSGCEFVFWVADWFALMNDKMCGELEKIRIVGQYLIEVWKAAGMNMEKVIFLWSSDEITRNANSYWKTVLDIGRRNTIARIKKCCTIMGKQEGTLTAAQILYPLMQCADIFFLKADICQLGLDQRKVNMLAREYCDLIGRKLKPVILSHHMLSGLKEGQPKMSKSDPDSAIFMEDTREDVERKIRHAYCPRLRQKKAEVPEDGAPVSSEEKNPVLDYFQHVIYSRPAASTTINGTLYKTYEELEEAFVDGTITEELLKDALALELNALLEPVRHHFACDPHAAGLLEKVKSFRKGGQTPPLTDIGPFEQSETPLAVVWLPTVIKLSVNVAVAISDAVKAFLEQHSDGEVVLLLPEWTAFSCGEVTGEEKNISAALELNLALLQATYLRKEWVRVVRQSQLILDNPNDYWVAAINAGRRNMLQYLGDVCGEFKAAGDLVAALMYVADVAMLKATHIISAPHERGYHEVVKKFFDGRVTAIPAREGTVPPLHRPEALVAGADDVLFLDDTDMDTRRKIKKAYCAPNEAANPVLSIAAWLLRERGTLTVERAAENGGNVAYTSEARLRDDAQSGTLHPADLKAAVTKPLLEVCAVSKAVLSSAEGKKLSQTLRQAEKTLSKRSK
The test is described as follows: Trypanosoma cruzi tyrosyl tRNA synthetase (TcYRS) _High Tyrosine SOP. Further: in the data most compounds retested in dose-response had high values. It counts as functional. Particulars: 30 µM.

For test [7], the target named is T4, Tyrosyl-tRNA synthetase, putative (Trypanosoma cruzi (strain CL Brener)). The experiment in a line: Trypanosoma cruzi tyrosyl tRNA synthetase (TcYRS) SOP. It is filed as functional. As to conditions: 30 µM.
In test [8] the target is Chromo domain-containing protein 1 (Saccharomyces cerevisiae (strain ATCC 204508 / S288c) (Baker's yeast)) (UniProt P32657). The test is described as follows: ScCHD-1 Enzyme Inhibition Assay. Further: in the data most compounds retested in dose-response had high values. It is filed as functional. Particulars: 30 µM.
Chain of Chromo domain-containing protein 1 (Saccharomyces cerevisiae (strain ATCC 204508 / S288c) (Baker's yeast)) (P32657 whole entry, the tested form may be a part): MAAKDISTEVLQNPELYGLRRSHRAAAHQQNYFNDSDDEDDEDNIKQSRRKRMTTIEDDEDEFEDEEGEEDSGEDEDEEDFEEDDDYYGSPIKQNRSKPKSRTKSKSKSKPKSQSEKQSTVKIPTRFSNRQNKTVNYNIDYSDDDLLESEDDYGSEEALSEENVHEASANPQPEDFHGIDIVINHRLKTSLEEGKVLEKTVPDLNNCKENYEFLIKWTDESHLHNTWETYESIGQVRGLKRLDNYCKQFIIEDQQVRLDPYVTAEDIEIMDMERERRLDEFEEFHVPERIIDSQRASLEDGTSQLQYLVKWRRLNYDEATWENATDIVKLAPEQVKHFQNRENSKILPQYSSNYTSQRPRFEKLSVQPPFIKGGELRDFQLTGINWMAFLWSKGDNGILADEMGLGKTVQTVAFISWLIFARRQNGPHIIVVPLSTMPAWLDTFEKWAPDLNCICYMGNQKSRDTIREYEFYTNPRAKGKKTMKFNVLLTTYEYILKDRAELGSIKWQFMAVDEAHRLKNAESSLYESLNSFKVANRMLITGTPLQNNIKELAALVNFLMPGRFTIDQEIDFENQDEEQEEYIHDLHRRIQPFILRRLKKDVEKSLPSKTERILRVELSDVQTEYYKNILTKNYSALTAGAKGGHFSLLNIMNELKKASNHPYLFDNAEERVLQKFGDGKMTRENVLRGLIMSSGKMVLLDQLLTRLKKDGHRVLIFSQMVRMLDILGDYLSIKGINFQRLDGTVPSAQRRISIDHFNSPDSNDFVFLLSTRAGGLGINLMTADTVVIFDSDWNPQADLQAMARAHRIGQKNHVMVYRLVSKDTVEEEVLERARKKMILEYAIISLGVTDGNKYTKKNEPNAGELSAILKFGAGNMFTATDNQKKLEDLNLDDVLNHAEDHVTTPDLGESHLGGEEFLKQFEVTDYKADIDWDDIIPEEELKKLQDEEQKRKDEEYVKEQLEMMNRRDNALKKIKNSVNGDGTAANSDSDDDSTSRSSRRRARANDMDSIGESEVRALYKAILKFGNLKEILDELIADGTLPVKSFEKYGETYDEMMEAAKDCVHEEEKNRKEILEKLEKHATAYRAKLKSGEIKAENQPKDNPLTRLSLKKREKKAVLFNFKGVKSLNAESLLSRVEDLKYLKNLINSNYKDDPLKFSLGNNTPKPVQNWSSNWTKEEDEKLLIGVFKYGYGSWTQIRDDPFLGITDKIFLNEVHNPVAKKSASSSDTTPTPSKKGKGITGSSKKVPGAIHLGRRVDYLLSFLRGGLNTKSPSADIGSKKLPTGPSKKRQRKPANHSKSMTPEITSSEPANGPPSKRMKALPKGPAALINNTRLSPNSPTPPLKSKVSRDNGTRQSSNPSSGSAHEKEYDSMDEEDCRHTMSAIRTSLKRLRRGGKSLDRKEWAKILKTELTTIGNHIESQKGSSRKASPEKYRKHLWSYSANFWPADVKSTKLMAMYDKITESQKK
The target in test [9] is AMP-activated protein kinase, AMPK (Homo sapiens) (UniProt P54646+O43741+P54619+Q9UGJ0+Q9Y478+Q13131+Q9UGI9). The experiment in a line: AMP-dependent Kinase enzyme assay. An in vitro enzyme assay that detects ADP turnover that is directly proportional to AMPK activity. This uses naive AMPK that is activated during the assay with MK-8722. It is filed as functional. Particulars: 30 µM.

As to `Cc1nc(C)c(C(=O)OCCNc2ncccc2C#N)s1`, the Percent Effect in test [1] was -3.81%; in test [2] it was 10.4%; in test [3], 12.8%; in the test on Trypanosoma cruzi it was -7.09%; in test [4], 1.02%; in [5], 71.6% and 65.6% and 62.3%. Moreover, the Percent Effect in the test with N/A is 28.5% and 30.6%; in the test listed under Homo sapiens it was 32.9%; in test [6], 2.94%; in [7] it was 9.41%; in test [8] it was 0.0387%.

With `CC1CN(CC(=O)NC2CCCC2)CCN1c1ccc2nncn2n1` (configuration not stated), the Percent Effect is -1.74% in [1]; 12.8% in test [2]; 1.41% in test [3]; 0.0939% in the test on Trypanosoma cruzi; 4.1% in test [4]; 15.8% in test [5]. Moreover, the Percent Effect in the test filed under Homo sapiens is 12.2%; in test [6], 7.18%; in [7], 20.5%; in test [8], -1.24%.

With `COc1ccc(OCCc2sc(C3(O)CCCNCC3)nc2C)cc1` (configuration not stated), the Percent Effect in [1] was -5.55%; in [2], 6.76%; in test [9], 2.86%; in test [3] it was 1.72%; in the test on Trypanosoma cruzi, 0.198%; in test [4] it was -6.73%. The Percent Effect in [5] was 13.6%; in the test listed under Homo sapiens, 21%; in test [6], -3.23%; in [7] it was 9.09%; in [8] it was -24.4%.

Regarding `O=C(NCc1cc(O)ncn1)C1CCOc2ccccc2C1` (configuration not stated), the Percent Effect in test [1] is -6.27%; in test [2], 5.41%; in test [3] it was 6.22%; in the test on Trypanosoma cruzi, 1.26%; in test [4] it was 5.94%; in [5], 14.4%. Besides, the Percent Effect in the test listed under Homo sapiens was 15.2%; in [6], 6.92%; in test [7], 12.2%; in [8] it was -2.81%.

In the case of `CCc1nnc2n1CCN(Cc1csc(-c3ccc(C)o3)n1)C2`, the Percent Effect was -2.83% in test [1]; 10.3% in test [2]; -4.26% in test [3]; 7.42% in the test on Trypanosoma cruzi; 1.23% in test [4]; 36.4% and 37.5% and 36.1% in test [5]. The Percent Effect in the test with N/A was 6.53% and 0.633%; in the test listed under Homo sapiens, 4.79%; in test [6], 8.13%; in test [7], 22.9%; in test [8], -6.08%.

For `CNc1cc2c(nn1)CCN(C(=O)C1CCCc3ccccc31)C2` (configuration not stated), the Percent Effect in [1] was -1.49%; in test [2], 7.59%; in [9], -8.51%; in test [3] it was 1.73%; in the test with Trypanosoma cruzi, -4.44%; in test [4] it was 4.18%. The Percent Effect was -2.38% in test [5]; 8.64% in the test filed under Homo sapiens; 5.42% in test [6]; 3.8% in [7]; -3.47% in test [8].

Turning to `COc1ccc(-c2ccnc3c2C(=O)CCC3)cc1`, the Percent Effect is 0.627% in test [1]; 22.7% in test [2]; -8.36% in test [3]; 0.789% in the test with Trypanosoma cruzi; 0.885% in test [4]; 78.1% and 77.9% and 84.4% in test [5]. Also, the Percent Effect in the test on N/A was 54.8% and 45.5%; in the test listed under Homo sapiens it was 22.2%; in test [6] it was 2.12%; in test [7], 7.5%; in test [8], -22.2%.

Regarding `CN(C)c1cc(CNC(=O)Nc2ccc(F)cc2)ccn1`, the Percent Effect in [1] was 2.4%; in test [2], 17.9%; in test [3] it was -9.83%; with Trypanosoma cruzi, 3.29%; in test [4], 0.41%; in [5] it was 47.8% and 47.4% and 50.2%. Also, the Percent Effect was 25.9% and 25.6% in the test with N/A; 6.94% in the test filed under Homo sapiens; 7.18% in test [6]; 25.3% in test [7]; -3.18% in [8].

Consider `Cc1cc(C)n(CC2CCCCN2C(=O)c2cnn(C)c2)n1` (configuration not stated), for which the Percent Effect was -5.83% in [1]; 8% in test [2]; 1.34% in [3]; -5.22% with Trypanosoma cruzi; -2.22% in [4]; 6.02% in test [5]. For the same compound, the Percent Effect in the test filed under Homo sapiens was 5.12%; in test [6], -0.526%; in test [7], 2.56%; in test [8], -0.708%.

Regarding `O=C(CCN1CCCN(c2nccs2)CC1)NCC1CCCCC1`, the Percent Effect in test [1] was -2.39%; in test [2], 5.33%; in [3] it was 1.99%; in the test on Trypanosoma cruzi, -3.61%; in test [4] it was 0%; in test [5], 9.41%. The Percent Effect in the test listed under Homo sapiens is 3.1%; in test [6], 6.84%; in test [7], 7.69%; in test [8], -5.72%.

As for `COc1cccc(-c2nc(CNCCn3cccn3)cs2)c1`, the Percent Effect in [1] is -0.562%; in test [2], -2.56%; in test [3], -1.83%; in the test with Trypanosoma cruzi, -5.54%; in test [4], 2.46%; in [5], 59.5% and 60.9% and 43.9%. In addition, the Percent Effect in the test on N/A is 31.8% and 30.9%; in the test filed under Homo sapiens it was 37.8%; in [6], 4.31%; in test [7], 6.02%; in test [8], 1.48%.
